In ChEMBL document CHEMBL5308541, “MAIP: An Open-Source Tool to Enrich High-Throughput Screening Output and Identify Novel, Druglike Molecules with Antimalarial Activity” (ACS Med Chem Lett, 2023):
Screen size: about 4,800 compounds; about 410 (8.5%) showed an effect of 50% or more. For the sample, strong results were picked, then their nearest neighbours and some compounds at random.

What follows are compounds tested on Plasmodium falciparum (assay: Confirmatory screen in NF54 pLDH assay, in single point, at 2uM, 72h). Details: timepoint 72 hour.
Type: functional, Erythrocyte

Row | Compound | % Inhibition
1 | Cc1ccc2nc(NC[C@H]3CCN(C4CC4)C3)cc(C)c2c1 | 100%
2 | O[C@H](COc1ccccc1CNCc1cc(-c2ccccc2)[nH]n1)CN1CCCCC1 | 103%
3 | CC(C)(C)n1ncc2c(NCc3ccc4cccnc4c3O)ncnc21 | 37%
4 | Cc1ccccc1-c1cccc(N2CCC(NCC3CCNCC3)CC2)c1 | 100%
5 | CN1CCN(CC2CCN(c3ccnc4ccccc34)CC2)CC1 | 103%
6 | CC(C)c1ccc(CN2CCC[C@@](O)(CNCCN3CCNCC3)C2=O)cc1 | 29%
7 | O[C@H]1CCN(Cc2cccc(NCc3cn4ccnc4s3)c2)C1 | 45%
8 | COCCN1CCC[C@H](CNCc2cnn(-c3ccc4ccccc4c3)c2)C1 | 13%
9 | N#Cc1ccc(N2C[C@H](COCC3CC3)C3(CCN(Cc4cccc(O)c4)CC3)C2)cc1C(F)(F)F | 89%
10 | CN(CCCc1cc(-c2ccc(F)cc2)n[nH]1)CC1CCNCC1 | 17%
11 | Cc1sc2nc(-c3ccccn3)nc(NCCc3nccn3C)c2c1-c1ccccc1 | 65%
12 | FC(F)(F)c1ccc(N2CCC[C@H](NC3CCN(Cc4ccco4)CC3)C2)nc1 | 38%
13 | Cc1ccc2nc(CCCNC3CCN(c4cc(C)nc(N)n4)CC3)oc2c1 | 59%
14 | Clc1cccc(N2CC[C@H](CNC3CCN(Cc4ccco4)CC3)C2)c1 | 97%
15 | Nc1cc(N2CCC(c3nc4cc(F)ccc4[nH]3)CC2)nc(N2CCOCC2)n1 | 42%
16 | Oc1cccc2c1CCC[C@@H]2NCc1ccc2occc2c1 | 55%
17 | CCN1C[C@H](Nc2nc(C)nc3sccc23)[C@@H](OC)C1 | 101%
18 | Oc1ccc(OC(F)(F)F)cc1-c1ccc2nccn2n1 | 92%
19 | CN(C)CCN1CCC(CNCc2ccc3ncccc3c2)CC1 | 29%
20 | c1ccc2c(c1)CN(c1ncnc3[nH]ccc13)CC1(CCOCC1)O2 | -5%
21 | Cn1nnc(C(=O)N2CCCCC23CCCCCC3)n1 | 59%
22 | N[C@H]1CC[C@@H](NC2CCN(c3ccc(F)c(F)c3)CC2)CC1 | 35%
23 | c1ccc2c(Nc3ccc4[nH]cnc4c3)c3ccccc3nc2c1 | 102%
24 | CN1CCN(CCNC2CCN3CCCC3C2)C(c2ccccc2)C1 (stereo not drawn) | 28%
25 | CCc1cc(NCCc2nc3cc(F)ccc3[nH]2)nc(-c2ccccn2)n1 | 9%
26 | COCCCN1CCC(Nc2ncnc3cc(C)c(C)cc23)CC1 | 94%

Row | Compound | % Inhibition
27 | O[C@H]1CCN(Cc2ccccc2CNc2cccc(-n3ccnc3)n2)C1 | 101%
28 | O[C@@H](CNCc1cc2cc(Cl)c(Cl)cc2[nH]1)c1ccc(F)cc1 | 80%
29 | O=C1C2CCCCC2C(c2c(-c3ccccc3)[nH]c3ccccc23)N1Cc1ccccc1 (stereo not drawn) | 33%
30 | CCN1CCN(c2ccc(CNCc3cccc(O)c3)cc2F)CC1 | 85%
31 | COc1ccc2[nH]cc(-c3ccc(N)nc3)c2c1 | -21%
32 | Cc1cc(N2CCC(NCCCN3CCCc4ccccc43)CC2)nc(N)n1 | 88%
33 | CNc1nc(C)c(-c2ccnc(Nc3cccc(S(C)(=O)=O)c3)n2)s1 | 45%
34 | CNc1nc(N2CCN(CC(=O)NC3CCCCC3)CC2)nc2ccccc12 | 26%
35 | COCCN1CC[C@H](CN(C)c2ccnc3cc(Cl)ccc23)C1 | 102%
36 | Cc1c(CN2CCC(O)(Cn3ccnc3)CC2)[nH]c2c(Cl)cccc12 | 99%
37 | CCn1cc(-c2cccc(C(=O)N[C@@H](C)CN3CCc4ccccc4C3)c2)cn1 | 38%
38 | O=C(NCc1ccc(N2CCNCC2)c(F)c1)c1ccc(-c2noc(C(F)(F)F)n2)cc1 | 54%
39 | CN1CCC[C@H](CN2CCN(Cc3cc4n(n3)CCCNC4)CC2)C1 | -7%
40 | c1ccc(CNc2ccc(-c3noc(C45CCCN(CCC4)C5)n3)cn2)cc1 | 99%
41 | Cc1cnccc1NCCNCc1ccc(OC(C)C)c(Cl)c1 | 84%
42 | COc1cc2nc(-c3ccc(F)c4cccnc34)nc(N)c2cc1OC | 102%
43 | CN1CCC(Oc2ccc(NC(=O)c3cn4ccnc4s3)cn2)CC1 | 92%
44 | NC(=O)[C@]1(O)CCN(c2ccnc3ccc(Oc4ccccc4)cc23)C1 | 33%
45 | c1cncc(-c2ccc(CNC3CCN(Cc4cccs4)CC3)cc2)c1 | 86%
46 | N#Cc1cccc(Cl)c1N1CCC(N2CCCC2)CC1 | 38%
47 | Nc1ccc(-c2cc(OC(F)(F)F)ccc2O)cn1 | 14%
48 | Cc1cc(N2CCC(Nc3ccnc4ccncc34)CC2)nc(C)n1 | 7%
49 | CCN1CCC[C@H](Nc2cccc(-n3ccnc3)n2)C1 | 32%
50 | COc1cc2nc(NCC3(N4CCN(C)CC4)CCCC3)cc(C)c2cc1OC | 103%
51 | CC(C)c1ccc(-c2noc(CCN3CCN(CCCN(C)C)CC3)n2)cc1 | 30%
52 | Nc1ccnc(-c2cccc3[nH]ccc23)c1 | 0%

Row | Compound | % Inhibition
53 | Cc1cc(N2CCC(NC3CCCC3Cc3ccc(F)cc3)CC2)nc(N)n1 (stereo not drawn) | 103%
54 | NCC1(O)CCN(c2ccnc3cc(F)c(Cl)cc23)CC1 | 97%
55 | Cc1cc(O)c(Cl)cc1-c1ccc2nccc(N)c2c1 | 100%
56 | c1ccc(-c2nc3c(c(NCCNc4ncccn4)n2)CCC3)nc1 | 23%
57 | CCN1CCN([C@H]2CCN(c3ccnc4ccncc34)C2)CC1 | 98%
58 | CCN1CCC(N2CCC(C(=O)NCCc3ccc(OC(F)(F)F)cc3)CC2)CC1 | 53%
59 | Cc1nc(-c2ccccn2)nc(NC2CCN(CC(F)F)CC2)c1C | 24%
60 | COc1ccc(-c2cncc(C(=O)NCC3CCN(CCN(C)C)CC3)c2)cc1 | 96%
61 | Brc1ccc2[nH]c3c(c2c1)CCCC3NC1CCc2[nH]cnc2C1 (stereo not drawn) | 104%
62 | CCCN(CCN1CCN(CC)CC1)c1nc(-c2ccccn2)nc2c1CCC2 | 10%
63 | COC(CN(Cc1nc(N)nc(Nc2ccc(C)cc2)n1)Cc1nc(N)nc(Nc2ccc(C)cc2)n1)OC | 94%
64 | Cc1ccc2[nH]cc(-c3cc(N4CCOCC4)nc(N)n3)c2c1 | 55%
65 | CN(CCCn1ccnc1)c1ccnc2cc(Br)ccc12 | 98%
66 | Cc1cc(N2CCC(N(C)Cc3cc(-c4ccccc4)n[nH]3)CC2)nc(N)n1 | 52%
67 | Cc1ocnc1CNC[C@H](O)c1ccc(Cl)c(Cl)c1 | 97%
68 | OC[C@H](CNCc1cc2ccc(F)cc2[nH]1)c1ccccc1Cl | 82%
69 | CN(C)CCN1CCC(NC2CCC(O)(c3cccc(Cl)c3)CC2)CC1 (stereo not drawn) | 33%
70 | CC(CNc1nc(NCC(C)N2CCOCC2)c2cc(Cl)ccc2n1)N1CCOCC1 (stereo not drawn) | 102%
71 | C[C@@H](CNC1CCN(C2CCN(C)CC2)CC1)c1cccc(Cl)c1 | 103%
72 | COc1ccc2cc(-c3cc(N)ccn3)[nH]c2c1 | 89%
73 | c1cc(CNC2CCN(C[C@H]3CCOC3)CC2)c2cc[nH]c2c1 | -13%
74 | C[C@H](Nc1nc(N)c2ccccc2n1)c1cccc(-n2cncn2)c1 | 29%
75 | CC(C)CCOc1ccc2[nH]c(-c3cc(N4CCC[C@@H]4CS(C)(=O)=O)ccn3)cc2c1 | 98%
76 | CCN(Cc1[nH]c2ccc(Cl)cc2c1C)CC1CCN(C2CCN(C)CC2)CC1 | 102%
77 | Cc1ccc(-c2cc(C(=O)NC3CCN(C4CCN(C)CC4)CC3)n[nH]2)cc1C | 102%
78 | Cc1ccc2[nH]c(CNC[C@@H](CO)C3CCC3)cc2c1C | 80%

Row | Compound | % Inhibition
79 | Fc1ccc(N2CCC(N[C@@H]3COC4(CCNCC4)C3)CC2)cc1F | 6%
80 | COCCN1CC[C@H](CNC2CCN(c3ncc4ccc(F)cc4n3)CC2)C1 | 71%
81 | COc1ccc(CNCc2cc3ccccc3[nH]2)cc1CN(C)C | 36%
82 | CCNc1cc(C)nc(NCCNC(=O)Nc2cc(F)cc(F)c2)n1 | 92%
83 | CN1CCN(CCOc2ccccc2CN(C)Cc2cc3cc(F)ccc3[nH]2)CC1 | 104%
84 | COCCN1CCC[C@@]2(CCN(c3ccnc4cc(Cl)ccc34)C2)C1 | 101%
85 | CCc1oc2ccccc2c1CNC[C@H](O)c1ccc(Cl)cc1 | 99%
86 | Cc1nc2ccc(CNC3CCN(c4ccc(F)c(F)c4)CC3)cc2[nH]1 | 64%
87 | COc1ccc2cc(NC(=O)c3cc(-c4c(C)nn(C)c4C)[nH]n3)cnc2c1 | 81%
88 | CNc1nc(N[C@H]2CCCN(Cc3ccc(Cl)cc3)C2)nc2c1CCC2 | 100%
89 | OCCN1CCC(NCCc2cc(Cl)cc(Cl)c2)CC1 | 30%
90 | Cc1cc(N2CCC(NC3CCNC(c4ccccc4)C3)CC2)nc(C)n1 (stereo not drawn) | 33%
91 | CNc1nc(C)cc(N[C@@H]2COc3ccccc3C2)n1 | 89%
92 | CN(C)C1(CNc2nc(C(F)(F)F)nc3cc(F)ccc23)CCCCCC1 | 57%
93 | Cc1ccc(-c2cccc3c(C(=O)NCCCN4CCC(N5CCCCC5)CC4)cc(C)nc23)cc1 | 103%
94 | Cc1cc(C)c(CN2CCN(C)CC2)cc1CNCCCn1ccnc1C | 44%
95 | COc1ccc2c(N3CC[C@H](CN4CCCC4)C3)ccnc2c1 | 102%
96 | CCN1CCN(c2ccccc2CNCCC2CCN(C)CC2)CC1 | 2%
97 | Cn1cncc1[C@@H]1CNC[C@H]1CNC(=O)c1ccccc1NC1CCCCC1 | 73%
98 | CCCC(=O)NC1COCC1Cc1ccncc1 (stereo not drawn) | 86%
99 | O=C1CN(C(=O)c2ccnc3ccccc23)CCN1Cc1ccccc1F | 63%
100 | Nc1nc(NCC2CCN(CCc3ccccc3)CC2)cc([C@H]2C[C@@H](N)C2)n1 | 26%
101 | c1ccc(CCC23CN(Cc4ccccn4)CC2CN(Cc2ccns2)C3)cc1 (stereo not drawn) | 88%
102 | O=C(CCc1nnc(-c2ccc(-c3ccccc3)cc2)o1)NC[C@@H]1CCCN2CCCC[C@H]12 | 86%
103 | CN(C)C1CCN(CCN[C@H]2CCc3ccc(F)cc32)CC1 | 97%
